This passage reports outcome results from PubChem BioAssay (NCATS).

Inconclusive results are not listed. Activity calls are given as the source filed them. The call rests on the fitted dose curve; in most records, active means well fitted curve in the direction sought with a large enough effect in the signal ratio; inconclusive means small, poorly fitted or top-dose-only effect, or a change in a side signal; inactive means no such curve, though single readings can be large or run the other way; the % refers to the signal ratio.

Chain of Tumor necrosis factor (Homo sapiens) (P01375 whole entry, looked up): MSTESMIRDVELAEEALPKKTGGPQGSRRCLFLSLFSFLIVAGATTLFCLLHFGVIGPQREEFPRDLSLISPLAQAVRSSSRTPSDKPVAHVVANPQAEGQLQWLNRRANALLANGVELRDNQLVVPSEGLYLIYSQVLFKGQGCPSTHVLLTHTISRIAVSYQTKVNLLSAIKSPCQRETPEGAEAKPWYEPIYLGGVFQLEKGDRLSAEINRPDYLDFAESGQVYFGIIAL

This assay has as its target Tumor necrosis factor (Homo sapiens) (UniProt P01375). Nature of the assay: qHTS assay to identify small molecules that stimulate Tumor Necrosis Factor-alpha (TNF-alpha) secretion (AID 651757). Conditions: Human cells, HTRF 665/615 ratio; series mostly up to 92.2 µM. An excerpt: National Center for Advancing Translational Sciences [NCATS]
NIH Chemical Genomics Center [NCGC]
National Institutes of Environmental Health Sciences [NIEHS]
National Toxicology Program [NTP]
Tumor Necrosis Factor-alpha (TNF-alpha), a secreted cytokine, plays an important role in inflammatory diseases and immune disorders. TNF-alpha, a 17 kDa cytokine, is mainly secreted by activated macrophages and monocytes in response to several inflammatory and immunological stimuli. To study the effect of environmental chemicals on TNF-alpha secretion, a homogeneous TNF-alpha assay was developed using Time Resolved fluorescence (HTRF) technology based on Time Resolved Fluorescent Resonance Energy Transfer (TR-FRET) (Leister et al., Current Chemical Genomics, 5:21-29, 2011). This assay allows measuring TNF-alpha secreted from the cells in a 1536-well plate format.
THP-1 cells were dispensed at 3000 cells/5ul/well in 1536-well white solid plates. After addition of 23 nl of compound, positive controls and DMSO only, the assay plates were incubated at 37 C for 17 hrs, followed by addition of 5 uLof mixture of cryptate labeled and XL665 labeled anti-TNF-alpha antibodies. After the assay plates were incubated at room temperature for 3 hr, the plates were measured by an EnVision plate reader.
In the case of `O=C(NO)c1ccccc1`, the result was inactive.
On to `C1=CC2C3C=CC(C3)C2C1` (stereo unspecified), for which the outcome was inactive.
As for `Brc1ccccc1-c1ccccc1`, the result was inactive.
Under `Cc1cc(C(C)(C)C)c(O)c(C(C)(C)C)c1` stands “inactive”.
As to `c1ccc2occc2c1`, the outcome was inactive.
As for `Cc1ccc(O)cc1`, the entry is “inactive”; as for `O=C(Oc1ccccc1)c1ccccc1O`, “inactive”; as for `OCc1c[nH]c2ccccc12`, “inactive”.
In the case of `Oc1ccccc1`, the outcome was inactive.
Turning to `CCCCC(CC)COC(=O)c1ccccc1C(=O)O` (stereo unspecified), the result was inactive.
For `CC(C)C(C)(C)C(C)(C)C(C)(C)S`, the outcome was inactive.
As for `CC(=O)OC/C=C(C)/C=C/C=C(C)/C=C/C1=C(C)CCCC1(C)C`, the result was inactive.
Regarding `CC(C)(C)c1ccc(O)c(O)c1`, the outcome was inactive.
As to `O=C(c1ccccc1)c1ccccc1`, the outcome was inactive.
In the case of `CCCCCCCCCCCCCCCC[n+]1ccccc1`, the result was inactive.
Turning to `CC(C)(c1ccc(O)cc1)c1ccc(O)cc1`, the outcome was inactive.
